# Data taken from ChEMBL document CHEMBL4888484, “Replenishing the malaria drug discovery pipeline: Screening and hit evaluation of the MMV Hit Generation Library 1 (HGL1) against asexual blood stage Plasmodium falciparum ,using a nano luciferase reporter read-out” (2022).
# Screen size: about 4,800 compounds; about 420 (8.8%) showed an effect of 50% or more. This excerpt belongs to a sample that is enriched for strong results.
# Test system: Plasmodium falciparum
# Assay: Confirmatory screen in NF54 nanoGlo assay, in single point, at 2uM, 72h
# Type: functional, Erythrocyte
# Settings: timepoint 72 hour
row,Compound,% Inhibition
1,CNS(=O)(=O)CC(=O)Nc1cc(Br)c(F)cc1F,-12%
2,CC[C@H]1Cn2c(C(=O)NCc3cccs3)cc3c(Cl)ccc(c32)O1,-4%
3,COCCN(CC1CN(Cc2ccccc2OC)CC1c1ccccc1OC)C(=O)COC (stereo not given),-2%
4,CN(C)c1c(F)c(F)c2cc3c(C(C)(C)C)nn(C)c3nc2c1F,3%
5,COc1ccc(CNC(=O)c2ccc(Cl)c(-n3c(C)nc4cccnc43)c2)c(OC)c1,2%
6,COc1ccc(C(=O)N[C@@H](C(=O)Nc2ccccc2C)c2ccc(Cl)cc2)cc1,7%
7,CN1c2cc(C(=O)N3CCc4ccccc4C3)ccc2C(=O)N2CCCC[C@H]21,-6%
8,CC1CCCC(N2C(=O)c3ccccc3C2NCc2ccccc2)C1C (stereo not given),0%
9,Cc1c(C)n(CC(O)CNC(C)c2ccccc2)c2c(Cl)cccc12 (stereo not given),64%
10,Cc1nn(C)c(C)c1-c1cc(C(=O)Nc2sc3c(c2C#N)CCCC3)c2ccccc2n1,-13%
11,O=C(NC1CCN(Cc2ccccc2)CC1)c1cncc(O)c1,-10%
12,CC(C)Nc1nc2nonc2n2cnnc12,69%
13,COc1cccc(-c2cc(C(=O)Nc3ccc(F)c(Cl)c3)c3c(C)nn(C)c3n2)c1,-4%
14,CCOC(=O)N1CCC(NC(=O)c2cn[nH]c2-c2ccc(OCC)c(Cl)c2)CC1,2%
15,Cc1cccc(CNC(=O)NC2CCOC2c2ccc(Cl)cc2)n1 (stereo not given),-15%
16,CC(C)(C)OC(=O)NC1CCCN(CC2CN(c3ccc(F)cc3)C(=O)O2)C1 (stereo not given),-8%
17,N=C(Cc1ccccc1)NOC(=O)c1cccc2ccccc12,-11%
18,COc1cc(OC)cc(C(=O)Nc2cnc(N3CCCCC3)c(C)c2)c1,0%
19,C[C@H](N)c1ccc(Nc2ncc3cc(-c4ccncc4)ccc3n2)cc1,93%
20,C#CCN(C(=O)c1cnn(CC(C)C)c1C(F)F)c1nccs1,-1%
21,C#CCOCC(O)CN(Cc1c(-c2ccccc2)noc1N1CCC(C)CC1)CC1CCCO1 (stereo not given),-17%
22,Cc1ccc(NC(=O)NC(=O)Cn2ccc(=O)c3sccc32)cc1C,0%

row,Compound,% Inhibition
1,O=C(c1cnc2ccc(F)cc2c1N1CCC(Cc2ccccc2)CC1)N1CCCC1,2%
2,COc1ccc2nc(O)c(C(=O)Nc3ccc4c(c3F)CCNC4)cc2c1,99%
3,O=c1cc(COc2ccc(F)c(F)c2)nc2sccn12,3%
4,COc1ccc2oc(-c3ccc(CNC(=O)c4ccc(C)cc4)cc3)nc2c1,-3%
5,Cc1ccc(C(=O)Nc2ccc(N3CCN(c4c(F)c(F)c(F)c(F)c4F)CC3)cc2)c(Cl)c1,10%
6,COc1ccccc1N1CCN(C(=O)c2nnn(-c3ccccc3Cl)c2-c2cccnc2)CC1,-2%
7,O=C(NCc1cccc(F)c1)[C@H]1CCCN(c2nc3ccccc3n(Cc3ccccc3)c2=O)C1,5%
8,O=C(CN1CCOC2CCCCC21)N1CCOC2CCCCC21 (stereo not given),-9%
9,Cc1ccccc1S(=O)(=O)NCc1nnc(C(=O)Nc2ccc(F)cc2F)s1,-5%
10,CCCCN(CC)CCNC(=O)C1CCN(C2=NS(=O)(=O)C(c3ccc(OC)cc3)=C2C)CC1,32%
11,O=C(CNC(=O)OCc1ccccc1)Nc1ccc(F)cc1,-12%
12,CC(C)NC(=O)C(=O)Nc1nccs1,-14%
13,C[C@H]1CCN(c2nc(-c3ccccn3)nc3c2CCC3)C1,91%
14,COc1ccc(CCNC(=O)c2c(C)noc2-c2ccncc2)cc1OC,1%
15,C[C@]1(C(=O)O)Nc2ccccc2-c2nc(=O)c(-c3ccccc3)nn21,-2%
16,CC(=O)Nn1ccc2nc(N3CCOCC3)ncc2c1=O,-7%
17,Cc1cccc(NC(=O)NCCn2nnc3cc(S(=O)(=O)N4CCCC4)ccc32)c1C,-1%
18,N#Cc1cc(N2CCc3ccccc3C2)nc2ccccc12,2%
19,Cc1cc(C(=O)Nc2cc(Br)c(=O)n(C)c2)no1,-14%
20,Cn1ccnc1[C@@H]1CCCN1S(=O)(=O)c1c2c(nn1C)CCCC2,4%
21,N/C(CC(=O)Nc1cccc(Cl)c1)=N/O,-4%
22,CN(C)c1nc(CN2CCC[C@H](c3n[nH]c(-c4ccccc4)n3)C2)ns1,-1%

row,Compound,% Inhibition
1,C[C@@H](CC(=O)Nc1cncnc1-n1cccn1)c1ccccc1,-3%
2,CCOC[C@@H](O)CN(Cc1c(C)nn(-c2ccccc2)c1Oc1cccc(C)c1)C1CC1,10%
3,Nc1ncnc(NCc2cccnc2OCC(F)F)c1Cl,7%
4,Cc1nc[nH]c1CN1CCN(C(=O)CCC(C)C)[C@H]2CS(=O)(=O)C[C@H]21,0%
5,O=C(NCC1CCCCC1O)c1cnn2ccncc12 (stereo not given),-12%
6,C[C@H]1CCCN(c2nc3ncn(CC(=O)Nc4ccccc4C(F)(F)F)c(=O)c3s2)C1,-15%
7,CCNc1nc(C)cc(Nc2ccc(NC(=O)c3cc(C)ccc3C)cc2)n1,98%
8,Cc1cc([C@H](Nc2ccccn2)c2ccccc2)c(NC(=O)c2ccccc2)s1,4%
9,CC(=O)N(c1ccccc1)[C@H]1C[C@@H](C)N(C(=O)C(F)(F)F)c2ccccc21,9%
10,COc1cc([C@H](CC(=O)NC2CCN(Cc3ccccc3)CC2)N2Cc3ccccc3C2=O)cc(OC)c1OC,33%
11,Cn1c2cn(-c3ccc(F)cc3)c(-c3ccccc3)c2c(=O)n1-c1ccccc1,-1%
12,CCc1ccc(NC(=O)[C@H]2CCCN(c3nc4cccnc4n(Cc4ccccc4)c3=O)C2)cc1,-6%
13,CCOCCC1(CNC(=O)c2cc(C)n[nH]2)CCC1,-1%
14,CCNC(=O)c1csc(COc2ccc3c(c2)[C@H](c2ccc(C)cc2)N(C(=O)CC(C)C)CC3)n1,36%
15,CC(=O)N(Cc1ccccc1OCc1c(Cl)cccc1Cl)c1ccc2oc(-c3ccccc3)nc2c1,-13%
16,Cc1cccc2ncnc(N(C)[C@@H](C)Cc3ccc(O)cc3)c12,79%
17,CCn1cc2c(n1)c(=O)n(Cc1ccc(C)cc1)c(=O)n2CC(=O)Nc1ccc(C)cc1C,-10%
18,O=C(NCc1cccnc1Oc1ccccc1)c1cccnc1,5%
19,Cc1cccnc1C(=O)N1CC(n2cnnc2[C@@H]2CCCO2)C1,-2%
20,Cn1c(-c2ccccc2)cn2cc(-c3ccc(F)cc3)nc12,1%
21,COc1ccc(-n2ncc(Oc3cccc(C)c3)c(Nc3cccc(C(=O)NCc4ccc(F)cc4)c3)c2=O)cc1,50%
22,CC(=O)Nc1ccc(C)cc1S(=O)(=O)N1CC=C(c2c(C)n(Cc3ccccc3C)c3ccccc23)CC1,91%
